High-throughput results as filed in PubChem.
Gal4-VP16 FLuc = inhibits Gal4-VP16 luciferase reporter, ROR gamma counter-screen. Potency, µM (top dose mostly 53.6 µM), for inactives: at the top dose activity, negative = inhibition, usual class: inhibitors. Drosophila S2 Gal4-VP16 UAS-luciferase, luminescence, 20 h. 3.5% of 310,000 active. AID 2546;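 further: Gal4-VP16 expression switched on by copper sulfate through the metallothionein promoter; potency means the concentration at half of the fitted maximal effect; nearly all actives have a fitted effect of over 50% in size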
DT40 TDP1 CPT = DT40-hTDP1 cell growth loss with CPT. AID 686979. chicken DT40 Tdp1-/-;hTDP1 cells + 20 nM CPT, ATP luminescence, 48 h. 12% of 420,000 active. Potency, µM (top dose mostly 46.2 µM), for the others: top-dose activity change, negative = growth inhibition, actives largely listed as inhibitors; further: potency means the concentration at half of the fitted maximal effect; nearly all actives have a fitted effect of over 55% in size
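Cell growth measured by CellTiter-Glo luminescence after a minimum 48 h, 37 C compound exposure with 20 nM CPT in Tdp1-knockout DT40 cells stably expressing hTDP1, seeded 400/well; qHTS titration format.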
ELG1 DNA repair = blocks ELG1-dependent DNA repair in HEK293T cells | HEK293T ELG1-luciferase reporter, luminescence, 16 h; DNA damage induced by 5-fluorouridine | Potency, µM (highest dose often 46.1 µM), inactives show at the top dose activity change, negative = inhibition, most hits filed as inhibitors | 2.3% of 330,000 active | AID 504467; further: potency means the concentration at half of the fitted maximal effect; nearly all actives have a fitted effect of over 55% in size
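5-Fluorouridine DNA damage + compound/DMSO, 2,000 cells/well, 16 h, 37 °C/5% CO2. ONE-Glo, 30 min RT, luminescence. Readout = decrease in reporter signal.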
IL1B secr inh = inflammasome signaling inhibition, IL-1 beta readout; 4.7% of 360,000 active; THP-1 LPS/ATP IL-1B secretion, AlphaLISA, 16 h; active compounds read low; activity change, % at 57.5 µM; in the data active means activity change below about -50%; inconclusive means mostly about -30% to -49%
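THP-1 cells pretreated 1 hr with compounds (up to 57.5 uM final), then stimulated with LPS (250 ng/mL final) plus ATP (1.25 mM final); secreted IL-1B measured by AlphaLISA after 16 hr, decreased signal indicating inhibition.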
RORgamma inh = ROR gamma (mouse) transcription inhibition | Drosophila S2 Gal4-RORgamma UAS-luciferase reporter, 20 h | Potency, µM (series often up to 53.6 µM), inactives show top-dose activity change, negative = inhibition, hits mostly inhibitors | 5.4% of 310,000 active | AID 2551; further: potency means the concentration at half of the fitted maximal effect; nearly all actives have a fitted effect of over 60% in size
Target sequence (P51450 whole entry, looked up, the tested form may be a part): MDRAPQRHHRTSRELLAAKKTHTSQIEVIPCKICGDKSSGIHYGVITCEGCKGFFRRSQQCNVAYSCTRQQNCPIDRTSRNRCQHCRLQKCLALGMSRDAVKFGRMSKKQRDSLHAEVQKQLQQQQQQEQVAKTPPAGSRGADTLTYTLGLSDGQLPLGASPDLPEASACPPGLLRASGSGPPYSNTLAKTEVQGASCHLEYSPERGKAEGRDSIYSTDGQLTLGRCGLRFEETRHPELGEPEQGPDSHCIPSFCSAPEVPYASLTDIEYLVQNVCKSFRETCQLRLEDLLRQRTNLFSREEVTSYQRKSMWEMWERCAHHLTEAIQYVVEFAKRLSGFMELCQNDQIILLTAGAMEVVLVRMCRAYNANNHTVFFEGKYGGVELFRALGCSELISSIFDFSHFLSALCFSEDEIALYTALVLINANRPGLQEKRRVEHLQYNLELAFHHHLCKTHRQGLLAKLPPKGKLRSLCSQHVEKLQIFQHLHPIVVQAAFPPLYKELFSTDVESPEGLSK
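Stably transfected Drosophila Schneider cells are the test system, with ROR gamma fused to Gal4 and luciferase under UAS control; luminescence is read after 20 hr of 700 uM copper sulfate induction at ambient temperature.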
DT40 TDP1 no CPT = qHTS for Inhibitors of human tyrosyl-DNA phosphodiesterase 1 (TDP1): qHTS in cells in absence of CPT; DT40 Tdp1-/- hTDP1 cells, no CPT, ATP luminescence, 48 h; Potency, µM (doses to about 46.2 µM), without a hit: at the highest dose activity change, negative = growth inhibition, usual class: inhibitors; 15% of 420,000 active; AID 686978, 2013; further: potency means the concentration at half of the fitted maximal effect; nearly all actives have a fitted effect of over 55% in size
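Luminescent ATP content (CellTiter-Glo) served as the growth readout. Knockout chicken DT40 cells expressing human TDP1 were exposed to compounds without camptothecin for a minimum 48 hr at 37 °C.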
ELG1 FLuc counter = luciferase inhibition in cell-free luciferin readout for ELG1 hits; 3% of 350 active; AID 624247; Potency, µM (doses to about 46.1 µM), for inactives: top-dose activity change, negative = inhibition, hits mostly inhibitors; cell-free firefly luciferase luminescence counter-screen, ViewLux; shares compounds with ELG1 DNA repair; further: potency means the concentration at half of the fitted maximal effect
ELG1 Luc conf = confirmation of human ELG1-dependent DNA repair inhibitors; shares compounds with ELG1 DNA repair; Potency, µM (series often up to 46.1 µM), inactives show at the top dose activity change, negative = inhibition, usual class: inhibitors; AID 624248; HEK293T ELG1-luciferase levels, luminescence; cells co-treated with 5-fluorouridine; 68% of 670 active; further: potency means the concentration at half of the fitted maximal effect; nearly all actives have a fitted effect of over 55% in size
ELG1 MMS Luc = confirmation of human ELG1 repair inhibitors, MMS stimulated; AID 624249; shares compounds with ELG1 DNA repair; HEK293T luciferase-tagged ELG1 level, MMS stimulated; 53% of 670 active; Potency, µM (series often up to 46.1 µM), for inactives: at the top dose activity change, negative = inhibition, usual class: inhibitors; further: potency means the concentration at half of the fitted maximal effect; nearly all actives have a fitted effect of over 60% in size
ELG1 5-FU = confirmation of ELG1 repair inhibitors: viability with 5FU | shares compounds with ELG1 DNA repair | cell viability with 5-FU, ELG1-dependent repair | Potency, µM (highest dose often 46.1 µM), without a hit: top-dose activity change, negative = viability loss, actives largely listed as cytotoxic | 670 tested, under 10 active;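 further: ELG1-luc HEK293T cells cotreated with 5-fluorouridine at 10 µM final; potency means the concentration at half of the fitted maximal effect; viability measured 16 h after compound addition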
ELG1 MMS cell = confirmation of ELG1 repair inhibitors: viability with MMS; Cell viability with MMS, ELG1-dependent DNA repair; shares compounds with ELG1 DNA repair; AID 624251; 33% of 670 active; Potency, µM (titrated, usually from 46.1 µM), inactives show top-dose activity change, negative = viability loss, most hits filed as cytotoxic;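 further: ELG1-luc HEK293T cells co-treated with 10 µM MMS; potency means the concentration at half of the fitted maximal effect; viability read 16 h after compound addition; nearly all actives have a fitted effect of over 60% in size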
ELG1 unstim viab = affects unstimulated cell viability, ELG1 hit counter-screen; shares compounds with ELG1 DNA repair; cell viability counter-screen, unstimulated, luminescence; Potency, µM (doses to about 45.9 µM), without a hit: top-dose activity change, negative = loss of viability, hits mostly cytotoxic; 8% of 900 active; AID 624252;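 further: potency means the concentration at half of the fitted maximal effect; compound exposure lasted 16 hours before reading; nearly all actives have a fitted effect of over 55% in size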
FLuc biochem = inhibits purified firefly luciferase, counter-screen for ELG1 hits. shares compounds with ELG1 DNA repair. purified firefly luciferase, luminescence counter-screen. Potency, µM (highest dose often 57.5 µM), without a hit: at the top dose activity, negative = inhibition, actives largely listed as inhibitors. 10% of 350 active. AID 624253; further: potency means the concentration at half of the fitted maximal effect
An asterisk follows results filed as active; ? = inconclusive; . = not tested or not shown. In the library only some 21% were active in any assay of this set; here they are far more common. Unless noted, the call rests on the fitted dose curve; in most records, active means well fitted curve in the direction sought with a large enough effect; inconclusive means small, poorly fitted or top-dose-only effect, or another doubt; inactive means no such curve, though single readings can be large; an effect the other way counts as inactive or inconclusive. On the % scale 0 is the no-effect control and ±100 the full control effect.

SMILES	Gal4-VP16 FLuc	DT40 TDP1 CPT	ELG1 DNA repair	IL1B secr inh	RORgamma inh	DT40 TDP1 no CPT	ELG1 Luc conf	ELG1 MMS Luc	ELG1 5-FU	ELG1 MMS cell	ELG1 unstim viab	others
COc1ccc(NC(=O)C2=C(C)Nc3nc(SC)nn3C2c2cc(OC)ccc2OC)cc1 (configuration not stated)	.	4%	.	.	.	3%	.	.	.	.	.
O=C(CCc1nnc2n(Cc3ccc(Cl)cc3)c(=O)c3ccccc3n12)N1CCN(c2ccccn2)CC1	-3%	21µM*	3.7µM*	.	-2%	21µM*	6.3µM*	22µM*	?	?	-10%
Cc1ccc2c(c1)sc1nc(=O)n(-c3ccccc3)c(=O)n12	29%	?	?	-1	9%	?	.	.	.	.	1%	ELG1 FLuc counter=54%;FLuc biochem=?
O=C(Cn1cnc2c(nnn2Cc2ccc(Cl)cc2)c1=O)N1CCCc2ccccc21	-6%	?	-14%	7	?	?	.	.	.	.	.
CCn1c(C)cc(C(=O)COC(=O)c2cccnc2SC)c1C	.	16µM*	?	-9	.	?	.	.	.	.	12%
NC(=O)c1sc2nc3c(c(-c4cccs4)c2c1N)CCCCC3	6%	?	0.82µM*	8	-10%	?	1.1µM*	4.5µM*	2%	-2%	?	ELG1 FLuc counter=?;FLuc biochem=-1%
O=C1c2ccccc2C(=O)N1CCOc1ccccc1Br	22%	-3%	?	3	-1%	-1%	.	.	.	.	.
Cc1ccc(CNC(=O)c2ccc(CNS(=O)(=O)c3ccc4c(c3)C(C)(C)C(=O)N4C)cc2)o1	-24%	7%	-5%	-5	-16%	-4%	.	.	.	.	.
O=C1CCC([N+](=O)[O-])C(C2CC=CCC2)N1 (configuration not stated)	.	16%	.	7	.	-1%	.	.	.	.	.
Cc1ccc(Nc2nc(-c3ccncc3)nc3ccccc23)cc1	-1%	10%	2.6µM*	.	-24%	?	4µM*	18%	-2%	-14%	-18%	ELG1 FLuc counter=42%;FLuc biochem=-10%
O=C1NC[C@H](c2ccccc2)OC(=O)[C@H](Cc2ccc(F)cc2)C/C=C\C[C@H]1CC(=O)N(CCO)Cc1ccccc1	.	10µM*	1.3µM*	-60*	.	8.2µM*	5.6µM*	2.8µM*	?	?	?
C=CCN1CC2(c3ccccc3)CN(CC=C)CC(c3ccccc3)(C1)C2=O	3%	?	3%	-8	-3%	?	.	.	.	.	.
N#C/C(=C(/O)c1ccc([N+](=O)[O-])s1)c1nc2ccccc2[nH]1	-25%	-87%	2.1µM*	-17	-40%	1µM*	?	0.79µM*	-10%	0.89µM*	?
CCC(=O)Nc1ccc(C)cc1-c1nc2ccccc2n(CC(=O)c2ccc(C)cc2)c1=O	.	?	.	.	.	-19%	.	.	.	.	.
Cc1ccc(Cn2cc(CN3CC(N4CCCCC4)CS3(=O)=O)nn2)cc1 (configuration not stated)	.	-13%	.	19	.	-21%	.	.	.	.	.
CC1Cc2c([nH]c(=O)n(-c3ccccc3)c2=O)O1 (configuration not stated)	.	-4%	.	11	.	1%	.	.	.	.	.
CCOC(=O)C1=C(C)NC(=S)NC1c1ccco1 (configuration not stated)	-4%	-3%	-4%	-9	-39%	?	.	.	.	.	.
CCN(C)C(=O)Oc1cccc([C@H](C)N(C)C)c1	1%	-11%	.	.	-10%	-11%	.	.	.	.	.
Cc1ccc(C(=O)O/N=C\c2ccc(N3CCOCC3)c([N+](=O)[O-])c2)cc1	2%	0%	2%	2	-5%	-10%	.	.	.	.	.
CCCCn1c2nc3ccccc3nc2c2c(=O)n(CC(C)C)cnc21	.	1%	.	-9	.	21%	.	.	.	.	.
COc1ccc2cc3c(N)nn(C(=O)c4ccc(Cl)c([N+](=O)[O-])c4)c3nc2c1	-2%	?	1.6µM*	3	18%	?	3.5µM*	7.9µM*	5%	7%	7%
c1ccc(-c2noc(-c3cccnc3)n2)nc1	?	-23%	?	1	?	?	.	.	.	.	.
COc1ccc(/C=C/c2ccc3ccccc3n2)cc1OC	.	?	.	.	.	13µM*	.	.	.	.	?	ELG1 FLuc counter=36%;FLuc biochem=?
